# Bioassay records: PubChem BioAssay, Broad Institute
# MITF inhib = inhibitors of MITF, primary screen, MITF inhibitor project, cell-based, luminescence. TRPM1 promoter luciferase, 24 h. inhibition, % (test concentration not listed). hit rate 0.28% among 37,000; in the data active = inhibition above about 85%; inconclusive = no clear call, values can overlap the other calls; inactive = below about 68%;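 note: human melanocyte line stably carrying TRPM1 promoter luciferase reporter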
# NOMO-1 viab = NOMO-1 AML cell viability reduction, primary screen, STK33 inhibitor project, CellTiter-Glo luminescence. NOMO-1 AML viability, 72 h. inhibition, % (no concentration beside the values). hit rate 7.5% among 37,000; in the data active = inhibition above about 80%; inconclusive = no clear call, values can overlap the other calls
# Shh pathway inh = Hedgehog pathway signaling inhibitors, primary screen, luminescence, Shh-LIGHT2 cells, Gli-luciferase; Shh-LIGHT2 Gli-luciferase reporter, 30 h; inhibition, % (test concentration not listed); hit rate 2.1% among 22,000; AID 2313, 2010;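 active = mean inhibition across valid replicates above about 65%, limit read from the data; inconclusive = mean under the limit, yet half or more replicates past it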;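 note: pathway switched on by Shh-conditioned medium diluted 1 in 25 in low serum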
# An asterisk follows results filed as active; ? = inconclusive; / = no result given. An excerpt weighted towards active compounds, which were near 8.1% of everything screened.
SMILES,MITF inhib,NOMO-1 viab,Shh pathway inh
C[C@@H]1CN([C@@H](C)CO)C(=O)Cc2cc(NS(=O)(=O)c3cccs3)ccc2O[C@@H]1CN(C)Cc1ccc(C(=O)O)cc1,-3,-10,-23
C[C@@H]1CN([C@H](C)CO)C(=O)c2cccc(NC(=O)C3CCOCC3)c2O[C@H]1CN(C)Cc1ccc(Cl)c(Cl)c1,1,30,70*
CC1(C)CC[C@@]2(C(=O)O)C(C1)C1=CCC3[C@@]4(C)CC[C@H](O[C@@H]5O[C@H](C(=O)O)[C@@H](O[C@@H]6OC[C@@H](O)[C@H](O)[C@H]6O)[C@H](O)[C@H]5O)C(C)(C)C4CC[C@@]3(C)[C@]1(C)C[C@H]2O (stereo not given in full),/,/,2
Cc1sc2ncnc(SCC(=O)c3ccc(Cl)cc3)c2c1C,-24,22,/
C=C(C)C(=O)OC1CC(CO)CCC/C(CO)=C\C2OC(=O)C(=C)C21 (stereo not given),/,/,71*
C[C@@H]1CN([C@H](C)CO)C(=O)Cc2cc(NC(=O)Nc3ccc(C(F)(F)F)cc3)ccc2O[C@H]1CN(C)C(=O)Nc1ccc(C(F)(F)F)cc1,11,49,-8
C/C1=C/CC(=O)C(C)C[C@H]2OC(=O)[C@H](C)C2[C@@H](O)C1 (stereo not given in full),6,-10,-10
CC1CC2OC(C)(C)OC2C(OC(=O)c2ccccc2)O1 (stereo not given),-6,8,20
O=C(CSc1nnnn1C1CCCCC1)Nc1ccccc1[N+](=O)[O-],-2,-6,/
Cc1cccc(NC(=O)CSc2nnc(-c3ccc(Cl)cc3)n2-c2cccc(C)c2)c1,50,128*,/
Cc1nc(SCC(=O)NCc2ccccc2)c2c(C)c(C)sc2n1,2,24,/
Cc1cccc(NC(=O)CSc2nc3sc4c(c3c(=O)[nH]2)CCCC4)c1,12,-1,/
COc1ccc(NC(=O)Nc2ccc3c(c2)C(=O)N([C@@H](C)CO)C[C@@H](C)[C@@H](CN(C)Cc2ccc(-c4ccccc4)cc2)O3)cc1,10,116*,52
C[C@H]1CN([C@@H](C)CO)C(=O)c2cccc(NC(=O)Nc3ccc(C(F)(F)F)cc3)c2O[C@H]1CN(C)Cc1ccc(C(F)(F)F)cc1,30,114*,-37
C[C@H](CO)N1C[C@H](C)[C@@H](CN(C)Cc2ccc(-c3ccccc3)cc2)Oc2ccc(NC(=O)C3CCCCC3)cc2C1=O,-5,29,/
CN(Cc1nc(-c2ccccc2)no1)S(=O)(=O)c1ccccc1,-7,15,/
O=C(O)[C@H]1O[C@@H](Oc2cc(O)c3c(=O)c(-c4ccc(O)cc4)coc3c2)[C@H](O)[C@@H](O)[C@@H]1O,0,108*,-27
COC(=O)c1ccccc1NC(=O)CSc1nnnn1-c1cccc2ccccc12,16,-1,/
COc1ccc(S(=O)(=O)N(C)C[C@@H]2OCCCC[C@@H](C)Oc3ccc(NS(=O)(=O)c4ccc(Cl)cc4)cc3C(=O)N([C@H](C)CO)C[C@@H]2C)cc1,48,94*,14
Nc1nonc1-c1ccccc1,-3,15,-9
C[C@H]1CN([C@@H](C)CO)C(=O)c2cccc(NC(=O)c3ccc(-c4nccs4)cc3)c2O[C@@H]1CN(C)Cc1ccc(C(F)(F)F)cc1,63,?,48
C[C@@H]1CN([C@@H](C)CO)C(=O)c2cccc(NC(=O)Nc3ccc(C(F)(F)F)cc3)c2O[C@@H]1CN(C)Cc1ccccc1,-26,89*,-23
Cc1cc(O)c(C)c2c1Oc1c(C)c(O)cc(C)c1C(=O)O2,38,38,15
Cc1ccc(C)c(NC(=O)c2ccc(OCC(=O)Nc3cc(C(F)(F)F)ccc3Cl)cc2)c1,-2,?,/
C[C@@H]1CN([C@@H](C)CO)C(=O)c2cccc(NC(=O)Nc3ccccc3)c2O[C@H]1CN(C)Cc1ccc(C(=O)Nc2ccccc2N)cc1,7,125*,/
SMILES,MITF inhib,NOMO-1 viab,Shh pathway inh
N=C1C(c2nc3ccccc3s2)=C(O)CN1CCCN1CCOCC1,-21,14,/
C[C@@H]1CN([C@H](C)CO)C(=O)c2cc(NC(=O)NC3CCCCC3)ccc2O[C@@H]1CN(C)Cc1ccncc1,1,11,17
C[C@@H]1CN([C@H](C)CO)C(=O)c2cc(NC(=O)Nc3ccccc3)ccc2O[C@@H]1CN(C)C(=O)Nc1cccc2ccccc12,-7,90*,10
C[C@H](CO)N1C[C@H](C)[C@@H](CN(C)Cc2ccc(Oc3ccccc3)cc2)Oc2c(NC(=O)Nc3ccccc3)cccc2C1=O,27,85*,40
C[C@@H]1CN([C@@H](C)CO)C(=O)c2cccc(NC(=O)C3CCCCC3)c2O[C@H]1CN(C)Cc1ccc(Oc2ccccc2)cc1,77,120*,-21
COc1ccc(NC(=O)Nc2cccc3c2O[C@@H](CN(C)Cc2ccc(C(=O)O)cc2)[C@@H](C)CN([C@H](C)CO)C3=O)cc1,0,18,-40
O=C(O)CCSc1nc(-c2ccccc2)c(-c2ccccc2)[nH]1,9,-7,/
CC(NS(=O)(=O)c1cc(Cl)ccc1Cl)C(=O)Nc1cccc([N+](=O)[O-])c1 (stereo not given),9,13,/
COc1cc(OC)c(C(O)C(C)O)cc1OC (stereo not given),2,90*,-1
COc1ccc(C(=O)NCC(=O)Nc2cccc(C(F)(F)F)c2)cc1,-11,-28,/
CSc1cccc(NC(=O)C(C)N(c2ccc(C)cc2)S(C)(=O)=O)c1 (stereo not given),-4,31,/
Oc1cc2c(c(Cl)c1O)CCNC[C@@H]2c1ccccc1,35,111*,9
COc1ccc(Cl)cc1NC(=O)CN(c1ccc(I)cc1)S(C)(=O)=O,26,28,/
CCOC(=O)c1c(NC(=O)C(C)Oc2ccccc2C)sc2c1CCCC2 (stereo not given),8,7,/
Cc1ccc(S(=O)(=O)N2C(=O)CCC2C(=O)Nc2cccc(Br)c2)cc1 (stereo not given),2,-20,/
COc1cccc(C(=O)NC(c2ccc([N+](=O)[O-])cc2)c2c(O)ccc3ccccc23)c1 (stereo not given),78,114*,/
COc1ccc(Cl)cc1NC(=O)CN(c1c(C)cccc1C)S(C)(=O)=O,23,19,/
Cc1noc(C)c1NC(=O)Nc1ccc2c(c1)C(=O)N([C@H](C)CO)C[C@H](C)[C@H](CN(C)Cc1ccc(C(=O)Nc3ccccc3N)cc1)O2,-12,37,/
CCC(=O)Nc1ccc(Cl)c(NC(=O)COc2cc(C)cc(C)c2)c1,6,1,/
COc1ccc(CN(C)C[C@@H]2Oc3ccc(NS(=O)(=O)c4cccs4)cc3CC(=O)N([C@H](C)CO)C[C@H]2C)cc1,0,16,-4
O=C(CN1CCN(C2CCCC2)CC1)Nc1ccc([N+](=O)[O-])cc1C(=O)Nc1ccccc1F,-3,24,/
C[C@@H]1CN([C@@H](C)CO)C(=O)c2cc(NC(=O)NC3CCCCC3)ccc2O[C@@H]1CN(C)Cc1ccc(C(=O)Nc2ccccc2N)cc1,6,107*,/
CCc1ccc(-c2nc3cc(NC(=O)COc4ccc([N+](=O)[O-])cc4)ccc3o2)cc1,-36,-21,/
